The source of these data is PubChem BioAssay (NCATS).

Inconclusive results are not listed. Values without a mark were called inactive. The source made the active and inactive calls. Calls follow the shape of the dose curve; as a rule, active = well fitted cell-killing curve with a large enough effect; inconclusive = small, poorly fitted or top-dose-only effect; inactive = flat fitted curve, though single readings scatter.
Potency is read from the fitted curve at half-maximal effect.

One assay in a line: Cellular viability qHTS for adrenocortical cancer (ACC) cell line SW-13 (AID 1963989). Also: nearly all actives have a fitted effect of over 65% in size.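 As to activity (max response): cells grown in serum-free medium with ITS supplement; % is scaled to controls: 0 for no effect and ±100 for the full control effect.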 The conditions noted are these: SW-13 ACC cells viability, CellTiter-Glo, 48 h; activity (max response): stronger effect = lower value. An outline of the steps: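 48 h treatment, SW-13 in ITS/DMEM serum-free; doses up to 46 uM; readout CellTiter-Glo luminescence; curve fit four-parameter logistic.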
In general terms: In qHTS, concentration-response curves come from the screen itself.
Take `CCc1cnn2c(NCc3ccc[n+]([O-])c3)cc(N3CCCC[C@H]3CCO)nc12`: the Potency is 0.0355 µM (active).
Regarding `O=C1S/C(=C\c2ccc(OCc3cccc(B(O)O)c3)cc2)C(=O)N1Cc1ccc(F)cc1`, the activity (max response) was -17.7%.
For `CC1CC(=O)NN=C1c1ccc(NCC(C)(C)NCC(O)COc2cc(Cl)ccc2C#N)cc1` (stereo unspecified), the activity (max response) was -8.94%.
Still for that read-out and setting: as for `CC(C)(C)CC(=O)OCC(=O)[C@@]1(O)CC[C@H]2[C@@H]3CCC4=CC(=O)C=C[C@]4(C)[C@H]3[C@@H](O)C[C@@]21C`, the figure is -10.9%.
Take `c1ccc(-c2ccc(C(c3ccccc3)n3ccnc3)cc2)cc1` (stereo unspecified): the Potency was 18.4 µM (active).
On to `C=CC(=O)Nc1ccc(F)c(-c2ncnc3[nH]cc(C(=O)OCC)c23)c1`, for which the Potency was 22.4 µM (active).
As for `CC(C)=CCC/C(C)=C/CC/C(C)=C/CSc1ccccc1C(=O)O`, the activity (max response) was -19.3%.
Regarding `COc1ccc(-n2cnc3cc(C(=O)N4CCCCC4)ccc32)cc1`, the activity (max response) was -10.1%.
`O=C(NC1CCN(CCc2c[nH]c3ccccc23)CC1)c1ccccc1`: the activity (max response) was -18.1%.
As for `CCC[C@H](NC(=O)[C@@H]1[C@H]2CCC[C@H]2CN1C(=O)[C@@H](NC(=O)[C@@H](NC(=O)c1cnccn1)C1CCCCC1)C(C)(C)C)C(=O)C(=O)NC1CC1`, the activity (max response) was -27.4%.
Turning to `CCCCC1C(=O)N(c2ccccc2)N(c2ccccc2)C1=O`, the activity (max response) was -21.3%.
Take `Cc1ccc(N)cc1O`: the activity (max response) is 2.63%.
In the case of `CCC(CN)=C(c1ccccc1)c1ccccc1`, the activity (max response) was -12.8%.
As for `CCc1nn(CCCN2CCN(c3cccc(Cl)c3)CC2)c(=O)n1CCOc1ccccc1`, the Potency was 14.6 µM (active).
For the compound `CCCNC(=O)c1cn2ncnc(Nc3cc(C(=O)NC4CC4)ccc3C)c2c1C`, the activity (max response) was 7.33%.
Regarding `CC(CC1c2ccccc2CCc2ccccc21)CN(C)C` (stereo unspecified), the activity (max response) was -20.3%.
For the compound `NC(=O)C(=O)N/N=C/c1ccc([N+](=O)[O-])o1`, the activity (max response) is -15.1%.
Turning to `N#CCC1(n2cc(-c3ncnc4[nH]ccc34)cn2)CN(C2CCN(C(=O)c3ccnc(C(F)(F)F)c3F)CC2)C1`, the activity (max response) was -10.7%.
On to `CC(=O)OCC(=O)[C@H]1CC[C@H]2[C@@H]3CCC4=CC(=O)CC[C@]4(C)[C@H]3CC[C@]12C`, for which the activity (max response) is 2.66%.
Regarding `CO[C@@]1(NC(=O)Cc2cccs2)C(=O)N2C(C(=O)O)=C(COC(N)=O)CS[C@@H]21`, the activity (max response) is 12.4%.
As for `Cc1ccc(C(=O)Oc2ccc(C(O)CNC(C)(C)C)cc2OC(=O)c2ccc(C)cc2)cc1` (stereo unspecified), the activity (max response) is -16%.
As for `CCN(CCCCOC(=O)c1ccc(OC)c(OC)c1)C(C)Cc1ccc(OC)cc1` (stereo unspecified), the activity (max response) is -18.6%.
With `Cc1ccc(CCn2c3c(c4cc(Cl)ccc42)CN(C)CC3)cn1`, the activity (max response) was -12.3%.
Regarding `CCOc1ccc2nc(S(N)(=O)=O)sc2c1`, the activity (max response) is -20.8%.
Same read-out and setting: under `O=[N+]([O-])c1ccc(/C=N\O)o1` stands -5.61%; under `COc1cc(N)c(Cl)cc1C(=O)NC1CCN(Cc2ccccc2)CC1`, -15.7%.
Consider `CC(=O)OC/C=C(C)/C=C/C=C(C)/C=C/C1=C(C)CCCC1(C)C`, for which the activity (max response) was 4.17%.

A further assay in a line: Cellular viability qHTS for adrenocortical cancer (ACC) cell line NCI-H295R (AID 1963990). Also: nearly all actives have a fitted effect of over 60% in size. Particulars: CellTiter-Glo ATP luminescence, 48 h; series mostly up to 46.1 µM. The method in brief: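 Compound titrations (up to 46 uM final) are applied to NCI-H295R cultures for 48 h at 37C. Viable cell number is estimated by CellTiter-Glo signal, normalised to DMSO and doxorubicin controls.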
On to `CCc1ccc(/C=C2/SC(=S)NC2=O)cc1`, for which the Potency was 17.8 µM (active).
Turning to `COc1ccc(-n2cnc3cc(C(=O)N4CCCCC4)ccc32)cc1`, the Potency result was “inactive”.
As to `CCC[C@H](NC(=O)[C@@H]1[C@H]2CCC[C@H]2CN1C(=O)[C@@H](NC(=O)[C@@H](NC(=O)c1cnccn1)C1CCCCC1)C(C)(C)C)C(=O)C(=O)NC1CC1`, the Potency entry is “inactive”.
In the case of `CO[C@@]1(NC(=O)Cc2cccs2)C(=O)N2C(C(=O)O)=C(COC(N)=O)CS[C@@H]21`, the Potency result is “inactive”.
